An excerpt weighted towards active compounds, which were near 12% of everything screened.
USP30 inh: blocks human USP30 ubiquitin-rhodamine cleavage. purified USP30, Ub-rhodamine cleavage fluorescence. Q70CQ3. hit rate 5.3% among 47,000. AID 1645860. inhibition, % at 25 µM
Target sequence (Q70CQ3 whole entry, looked up): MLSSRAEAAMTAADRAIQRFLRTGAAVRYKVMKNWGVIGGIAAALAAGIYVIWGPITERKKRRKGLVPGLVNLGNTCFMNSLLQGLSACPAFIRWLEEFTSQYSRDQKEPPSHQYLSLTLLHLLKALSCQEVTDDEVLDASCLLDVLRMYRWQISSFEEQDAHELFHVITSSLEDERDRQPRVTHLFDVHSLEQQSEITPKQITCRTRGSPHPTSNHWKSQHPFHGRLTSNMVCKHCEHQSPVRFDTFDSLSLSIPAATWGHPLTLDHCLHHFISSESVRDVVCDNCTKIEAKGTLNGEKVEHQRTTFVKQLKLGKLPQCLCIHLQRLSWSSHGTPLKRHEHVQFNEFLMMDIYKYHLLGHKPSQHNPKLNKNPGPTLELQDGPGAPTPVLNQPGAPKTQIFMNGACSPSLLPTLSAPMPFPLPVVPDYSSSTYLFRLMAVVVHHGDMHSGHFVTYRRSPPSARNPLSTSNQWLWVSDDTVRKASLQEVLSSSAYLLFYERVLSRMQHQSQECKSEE
USP28 inh: blocks human USP28 ubiquitin-rhodamine cleavage. Q96RU2. purified USP28, Ub-rhodamine cleavage fluorescence, 30 min. inhibition, % at 25 µM. hit rate 3% among 47,000
OTUD3 block: blocks human OTUD3 ubiquitin-rhodamine cleavage; inhibition, % at 25 µM; Q5T2D3; purified OTUD3, Ub-rhodamine fluorescence, 2 h; hit rate 0.7% among 47,000
USP17 inh: blocks human USP17 ubiquitin-rhodamine cleavage; hit rate 6.5% among 47,000; purified USP17, Ub-rhodamine cleavage fluorescence, 3 h; inhibition, % at 50 µM
A number is an active result; 0 = inactive; - = no result shown. Rule as the data show it: active = inhibition above about 30%; inactive = the rest.

SMILES	USP30 inh	USP28 inh	OTUD3 block	USP17 inh
CCc1c(C)c(C#N)c2nc3ccccc3n2c1N1CCN(C2CCCC2)CC1	0	0	0	62
Cn1c(CCNC(=O)c2[nH]nc3c2CCc2ccccc2-3)nc2ccccc21	0	52.2	0	77.7
Cc1cccc(C(=O)OCC(=O)Nc2ccc(N3CCOCC3)cc2)c1O	0	0	0	32
CCCN1C=NS(=O)(=O)c2cc(C(=O)Nc3ccc(C)cc3)ccc21	0	0	0	0
COc1ccc(OC)c(C2CC(=O)Nc3n[nH]c(-c4ccccc4)c32)c1 (stereo unspecified)	36	0	0	72
O=C(c1noc2ccc(S(=O)(=O)N3CCOCC3)cc12)N1CCCCC1	0	0	0	0
COc1ccc(NC(=O)COc2ccc(C#N)cc2)cc1OC	0	0	0	0
Cc1ccccc1-c1nc(CN(C)S(=O)(=O)c2ccccc2)c(C)o1	56	0	0	0
Cc1ncc(CN2CCC(c3ccc4c(C)nn(C)c4n3)CC2)s1	0	0	0	0
Fc1ccc(-c2cnc(N3CCN(c4ccccn4)CC3)nc2)cc1	31	0	0	0
O=C(COc1cc2oc(=O)c3c(c2cc1Cl)CCC3)N1CCCC1	0	0	0	0
COc1ccccc1CNc1ccc(S(=O)(=O)Nc2ccccc2)cc1[N+](=O)[O-]	0	0	0	0
O=C(COC(=O)c1n[nH]c2ccccc12)Nc1ccc(N2CCCCC2)cc1	38	0	0	59
Cn1ncc2c(N3CCOCC3)nc(C(=O)NCc3ccc(Cl)cc3)nc21	0	0	0	0
CCn1c(SCC(=O)Nc2ccc(C)c(Cl)c2)nnc1-c1ccc2c(c1)OCCO2	39.8	0	0	0
COc1ccc(NC(=O)c2nc(C3CCC3)oc2C)cc1Cl	0	0	0	0
Cc1ccccc1-c1nc(CS(=O)(=O)CC(=O)Nc2ccccc2Cl)c(C)o1	0	0	0	0
COc1cc(O)c2c(c1)C(=O)c1cc3c(c(O)c1C2=O)C(OC1OC(C)C(OC)C(O)C1OC)C(OC)C(C)(O)C3=O (stereo unspecified)	0	0	0	0
CC(C)c1cc(Nc2ccc(O)cc2)n2nc(-c3cccnc3)nc2n1	0	0	0	0
CCCCCn1c(=O)[nH]c2cc(C(=O)NCCN3CCC(Cc4ccccc4)CC3)ccc2c1=O	43.8	0	0	0
N#Cc1ccc(S(=O)(=O)N2CCN(c3nc4ccc(Cl)cc4s3)CC2)cc1	0	0	0	0
COc1ccc(-c2ccc(-c3nnn(CCN4CCCCC4)n3)cc2)cc1	0	0	0	0
Cc1ccccc1Cn1c(=O)n(CCCC(=O)N2CCc3ccccc3C2)c(=O)c2ccccc21	47.4	0	0	0
CCOC(=O)N1CCN(C(=O)c2ccc3c(=O)n(CCOC)c(=O)[nH]c3c2)CC1	0	0	0	0
CSc1cccc(NC(=O)C(=O)NCc2ccncc2)c1	0	0	0	0
SMILES	USP30 inh	USP28 inh	OTUD3 block	USP17 inh
CC(C/C=C/C=C/CC/C=C/C=C/CCC(C)(C)C)C(O)C(O)C(O)C(O)C(O)C1OC(=O)C(O)C1O (stereo unspecified)	0	0	0	0
CC(C)c1cccc(C(C)C)c1NC(=O)COc1ccccc1C#N	0	0	0	0
Nc1c(-c2ccc3c(c2)OCO3)nc2ccccn12	-	-	0	0
c1ccc(-n2cc(-c3noc(-c4cccnc4)n3)nn2)cc1	0	0	0	0
COc1ccc(OC)c(NC(=O)c2cc3c(OC)cccc3[nH]2)c1	0	0	0	0
COc1ccccc1-c1nc2c3c(C)c(C)n(-c4ccc(Br)cn4)c3ncn2n1	0	0	0	51
CCOc1cc(-c2noc(-c3ccccc3)n2)ccc1OCC(=O)Nc1ncccc1C	31.5	0	0	37.8
COc1ccc(-c2nc(SCC(=O)Nc3ccc(C(C)=O)cc3)n[nH]2)cc1	0	0	0	54
Cc1cc(=O)n(CC(=O)NCc2ccc3c(c2)OCO3)c(-c2ccc(F)cc2)n1	0	0	0	0
Cc1ccc(NC(=O)c2nnn(-c3cccc(F)c3)c2C)cc1C	0	0	0	0
Cc1cc(C)cc(C(=O)N2CCC[C@@H](Cn3nnc4c(=O)[nH]c(C)nc43)C2)c1	0	0	0	0
COc1ccc2c(c1)c(N1CCCC1=O)c(C(=O)NCc1cccc(OC)c1OC)n2C	0	57	0	0
CC1(C)C(O)CCC2(C)C1CCC1(C)C2C(=O)C=C2[C@@H]3C[C@@](C)(C(=O)O)CCC3(C)CC[C@]21C (stereo partly specified)	49	0	0	46
O=C(COc1ccc(Cl)cc1)NCc1nnc(SCC(=O)N2CCc3ccccc32)o1	40	0	0	0
Cc1ncsc1C(=O)NCC[C@@]12CCCC[C@@H]1c1c([nH]c(=O)[nH]c1=O)O2	0	0	0	0
COc1ccc(-c2noc(N3CCCC(C(=O)Nc4cccc(OC)c4)C3)n2)cc1 (stereo unspecified)	0	0	0	0
COc1ccc(CSc2nccc(-c3ccc(Cl)cc3)c2C#N)cc1	0	0	0	0
COc1ccc(CNC(=O)Cn2c(=O)cc(-c3ccccc3)c3c(C)nn(-c4ccccc4)c32)cc1	30.6	0	0	0
CCc1ccc(NC(=O)N2C[C@H]3C[C@H](C(=O)NCC(C)C)[C@@H](C2)O3)cc1	0	0	0	0
NS(=O)(=O)c1ccc(CCNc2ccn3nc(-c4ccccc4)cc3n2)cc1	0	0	0	31.0
COc1ccc(NC(=O)C2CCCN(S(=O)(=O)N3CCCCCC3)C2)cc1 (stereo unspecified)	0	0	0	51
CC1(C)CC[C@]2(C(=O)O)CC[C@]3(C)C(=CCC4[C@@]5(C)CC[C@H](O)[C@@](C)(CO)C5CC[C@]43C)[C@@H]2C1 (stereo partly specified)	84	82	81	95
NC(=O)c1ccc(N2CCN(c3ccccc3O)CC2)c([N+](=O)[O-])c1	0	0	0	32
CC(C)n1nccc1-c1cnc(CC2CCN(S(C)(=O)=O)CC2)cn1	31	0	0	0
Cc1ccc(C(=O)Nc2cc(C#N)ccc2Sc2ccccc2)cc1	0	0	0	0
SMILES	USP30 inh	USP28 inh	OTUD3 block	USP17 inh
CNC(=O)C1CN(C)CCN(C(=O)c2cc(C(C)C)no2)C1 (stereo unspecified)	0	0	0	0
COc1ccc(C(=O)COC(=O)/C=C/c2ccc(S(=O)(=O)Nc3cccc(S(N)(=O)=O)c3)cc2)cc1	0	43	0	0
CNC(=O)c1cc2c(nc1NCC1CC1)CCN(C(=O)NC)CC2	0	0	0	0
Cc1ccc(OCCSc2nnc(Cc3c(C)nc4ccccn4c3=O)n2C)cc1	0	0	0	0
CN(C)C(=O)c1sc2ccccc2c1C1CCN(S(=O)(=O)c2cnn(C)c2)C1 (stereo unspecified)	0	0	0	0
CCN1CCN(CCCNC(=O)c2cnn(-c3ccc([N+](=O)[O-])cc3)c2C2CCNCC2)CC1	0	0	0	0
CO[C@@H]1C[C@@H](C[C@H]2CC[C@H](C)[C@H]([C@@H](C)C(=O)O)O2)O[C@]2(O[C@](C)([C@H]3CC[C@@](C)([C@@H]4O[C@@H]([C@H]5O[C@](C)(O)[C@H](C)C[C@@H]5C)C[C@@H]4C)O3)C[C@H]2C)[C@@H]1C	34	0	0	0
COc1cccc(NC(=O)C2CCC(CNS(=O)(=O)c3ccc4c(c3)C(C)(C)C(=O)N4C)CC2)c1 (stereo unspecified)	0	76	0	0
NC(=O)Nc1ccc(NS(=O)(=O)c2ccc3c(c2)CCCC3)cc1	-	-	0	0
CC(C)NC(=O)[C@H]1C[C@@H]2CN(Cc3ccc(Cl)cc3)C[C@H]1O2	0	0	0	0
CC(C)COc1ccc(C(=O)N/C(=C/c2ccc3c(c2)OCO3)C(=O)O)cc1	37	0	0	-
O=C(Nc1cccc(Cl)c1)N1CCN(c2cc(C(F)(F)F)ccn2)CC1	0	0	0	59
